Measured values from ChEMBL document CHEMBL1961873, “Compounds: GSK PKIS; Assays: Nanosyn kinase panel” (2012).

What was measured:
[1] = biological target: Platelet-derived growth factor receptor beta (Homo sapiens) (UniProt P09619); conditions: at 1 µM;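 note: each value is a mean percent inhibition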
[2] = biological target: Tyrosine-protein kinase FRK (Homo sapiens) (UniProt P42685); conditions: at 0.1 µM
[3] = biological target: Tyrosine-protein kinase FRK (Homo sapiens) (UniProt P42685); conditions: at 1 µM
[4] = biological target: Protein-tyrosine kinase 2-beta (Homo sapiens) (UniProt Q14289); conditions: at 0.1 µM
Protein-tyrosine kinase 2-beta (Homo sapiens), sequence (Q14289 whole entry, looked up): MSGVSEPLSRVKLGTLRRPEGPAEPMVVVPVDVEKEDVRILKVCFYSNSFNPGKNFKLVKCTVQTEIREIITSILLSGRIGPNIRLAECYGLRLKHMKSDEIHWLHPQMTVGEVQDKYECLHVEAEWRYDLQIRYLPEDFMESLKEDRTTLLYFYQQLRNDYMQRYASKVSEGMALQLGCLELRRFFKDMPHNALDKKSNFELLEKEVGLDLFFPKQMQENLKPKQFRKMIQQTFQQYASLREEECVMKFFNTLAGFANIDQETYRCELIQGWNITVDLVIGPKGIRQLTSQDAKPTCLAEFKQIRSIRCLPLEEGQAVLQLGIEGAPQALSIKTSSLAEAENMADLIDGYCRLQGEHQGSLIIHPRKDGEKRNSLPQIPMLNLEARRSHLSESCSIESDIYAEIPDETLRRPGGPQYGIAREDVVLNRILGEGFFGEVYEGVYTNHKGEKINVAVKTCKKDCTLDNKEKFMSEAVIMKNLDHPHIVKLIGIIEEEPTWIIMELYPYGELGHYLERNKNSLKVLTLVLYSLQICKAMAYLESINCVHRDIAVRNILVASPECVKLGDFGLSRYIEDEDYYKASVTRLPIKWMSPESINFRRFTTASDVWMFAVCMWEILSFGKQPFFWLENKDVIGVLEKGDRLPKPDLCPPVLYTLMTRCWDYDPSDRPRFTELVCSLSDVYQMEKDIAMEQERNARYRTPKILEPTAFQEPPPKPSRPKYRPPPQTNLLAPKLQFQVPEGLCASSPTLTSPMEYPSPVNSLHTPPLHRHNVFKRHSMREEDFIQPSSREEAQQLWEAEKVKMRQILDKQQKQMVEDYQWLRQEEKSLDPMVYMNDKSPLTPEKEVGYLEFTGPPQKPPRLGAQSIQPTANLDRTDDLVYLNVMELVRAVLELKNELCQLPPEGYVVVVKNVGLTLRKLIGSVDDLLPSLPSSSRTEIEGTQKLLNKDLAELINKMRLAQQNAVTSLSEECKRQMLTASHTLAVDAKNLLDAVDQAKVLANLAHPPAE

[5] = biological target: Protein-tyrosine kinase 2-beta (Homo sapiens) (UniProt Q14289); conditions: at 1 µM
[6] = biological target: Proto-oncogene tyrosine-protein kinase receptor Ret (Homo sapiens) (UniProt P07949); conditions: at 0.1 µM
Proto-oncogene tyrosine-protein kinase receptor Ret (Homo sapiens), sequence (P07949 whole entry): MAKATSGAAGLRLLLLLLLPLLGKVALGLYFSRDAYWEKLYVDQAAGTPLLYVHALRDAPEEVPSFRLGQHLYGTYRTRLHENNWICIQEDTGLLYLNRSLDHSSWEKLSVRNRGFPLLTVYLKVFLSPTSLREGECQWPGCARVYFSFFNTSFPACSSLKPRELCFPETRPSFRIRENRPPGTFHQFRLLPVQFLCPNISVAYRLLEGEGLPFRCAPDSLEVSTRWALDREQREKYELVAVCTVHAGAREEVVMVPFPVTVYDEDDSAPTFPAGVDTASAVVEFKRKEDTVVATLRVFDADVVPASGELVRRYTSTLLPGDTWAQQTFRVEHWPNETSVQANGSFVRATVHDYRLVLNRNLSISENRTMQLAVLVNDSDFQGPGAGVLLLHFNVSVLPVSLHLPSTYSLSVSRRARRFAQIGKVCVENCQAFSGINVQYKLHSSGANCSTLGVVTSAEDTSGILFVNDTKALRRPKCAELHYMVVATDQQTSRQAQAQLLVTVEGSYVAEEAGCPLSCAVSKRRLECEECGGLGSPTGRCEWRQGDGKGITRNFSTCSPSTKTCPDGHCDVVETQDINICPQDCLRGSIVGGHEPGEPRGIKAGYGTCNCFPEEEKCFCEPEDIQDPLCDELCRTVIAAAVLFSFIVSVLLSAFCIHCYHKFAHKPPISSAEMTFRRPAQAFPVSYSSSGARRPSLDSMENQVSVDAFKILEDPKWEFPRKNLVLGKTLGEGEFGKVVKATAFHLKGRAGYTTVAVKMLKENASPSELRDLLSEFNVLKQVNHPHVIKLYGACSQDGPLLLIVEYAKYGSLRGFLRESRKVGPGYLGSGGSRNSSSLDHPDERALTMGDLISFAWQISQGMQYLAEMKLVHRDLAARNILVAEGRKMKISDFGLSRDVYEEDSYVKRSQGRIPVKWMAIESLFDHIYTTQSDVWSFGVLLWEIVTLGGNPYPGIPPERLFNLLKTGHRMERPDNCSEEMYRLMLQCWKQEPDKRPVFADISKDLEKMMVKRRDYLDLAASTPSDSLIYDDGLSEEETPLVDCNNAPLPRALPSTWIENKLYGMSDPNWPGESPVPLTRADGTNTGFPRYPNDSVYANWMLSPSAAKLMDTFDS

[7] = biological target: Proto-oncogene tyrosine-protein kinase receptor Ret (Homo sapiens) (UniProt P07949); conditions: at 1 µM
[8] = system: Proto-oncogene tyrosine-protein kinase receptor Ret (Homo sapiens), P07949 [V804L]; conditions: at 0.1 µM
[9] = system: Proto-oncogene tyrosine-protein kinase receptor Ret (Homo sapiens), P07949 [V804L]; conditions: at 1 µM
[10] = system: Proto-oncogene tyrosine-protein kinase receptor Ret (Homo sapiens), P07949 [Y791F]; conditions: at 0.1 µM
Proto-oncogene tyrosine-protein kinase receptor Ret (Homo sapiens), P07949 [Y791F], sequence (P07949 whole entry Y791F): as the sequence (P07949 whole entry) above, with Y791F counted along it

[11] = system: Proto-oncogene tyrosine-protein kinase receptor Ret (Homo sapiens), P07949 [Y791F]; conditions: at 1 µM
[12] = biological target: Macrophage-stimulating protein receptor (Homo sapiens) (UniProt Q04912); conditions: at 0.1 µM
Macrophage-stimulating protein receptor (Homo sapiens), sequence (Q04912 25-304 limits assumed): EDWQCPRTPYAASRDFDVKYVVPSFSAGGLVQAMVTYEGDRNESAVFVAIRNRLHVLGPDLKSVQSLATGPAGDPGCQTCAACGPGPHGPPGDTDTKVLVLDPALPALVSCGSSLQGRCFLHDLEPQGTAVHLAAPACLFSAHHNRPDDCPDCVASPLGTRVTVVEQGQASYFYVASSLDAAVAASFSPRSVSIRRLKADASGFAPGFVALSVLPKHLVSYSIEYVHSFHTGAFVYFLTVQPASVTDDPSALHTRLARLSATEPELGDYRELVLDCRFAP
Macrophage-stimulating protein receptor (Homo sapiens), sequence (Q04912 310-1400 limits assumed): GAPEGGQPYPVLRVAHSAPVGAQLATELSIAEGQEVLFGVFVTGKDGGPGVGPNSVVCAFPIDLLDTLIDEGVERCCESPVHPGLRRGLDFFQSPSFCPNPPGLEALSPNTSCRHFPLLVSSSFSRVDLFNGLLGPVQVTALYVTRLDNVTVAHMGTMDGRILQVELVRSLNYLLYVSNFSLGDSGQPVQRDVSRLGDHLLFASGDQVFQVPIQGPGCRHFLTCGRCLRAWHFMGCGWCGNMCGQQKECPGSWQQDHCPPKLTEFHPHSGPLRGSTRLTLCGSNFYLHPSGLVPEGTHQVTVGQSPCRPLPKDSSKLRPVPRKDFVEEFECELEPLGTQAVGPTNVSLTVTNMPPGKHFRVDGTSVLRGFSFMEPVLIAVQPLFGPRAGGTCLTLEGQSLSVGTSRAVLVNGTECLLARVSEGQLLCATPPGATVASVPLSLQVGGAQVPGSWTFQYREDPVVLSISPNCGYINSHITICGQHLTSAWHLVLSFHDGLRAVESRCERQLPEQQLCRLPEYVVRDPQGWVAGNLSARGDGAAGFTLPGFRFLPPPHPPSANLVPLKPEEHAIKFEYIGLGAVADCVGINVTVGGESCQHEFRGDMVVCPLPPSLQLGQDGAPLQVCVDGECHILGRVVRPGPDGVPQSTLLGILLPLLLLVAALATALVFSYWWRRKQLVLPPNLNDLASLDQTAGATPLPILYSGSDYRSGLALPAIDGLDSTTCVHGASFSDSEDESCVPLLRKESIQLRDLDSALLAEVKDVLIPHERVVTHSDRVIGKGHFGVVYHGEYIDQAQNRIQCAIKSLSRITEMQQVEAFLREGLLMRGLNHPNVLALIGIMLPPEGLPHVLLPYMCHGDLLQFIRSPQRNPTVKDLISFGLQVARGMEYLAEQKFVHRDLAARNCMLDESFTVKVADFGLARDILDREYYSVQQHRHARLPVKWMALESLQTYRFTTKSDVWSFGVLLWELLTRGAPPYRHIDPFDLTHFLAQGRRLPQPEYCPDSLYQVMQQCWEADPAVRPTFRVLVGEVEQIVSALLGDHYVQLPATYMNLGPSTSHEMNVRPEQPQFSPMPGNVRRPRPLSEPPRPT

[13] = biological target: Macrophage-stimulating protein receptor (Homo sapiens) (UniProt Q04912); conditions: at 1 µM
[14] = biological target: Proto-oncogene tyrosine-protein kinase ROS (Homo sapiens) (UniProt P08922); conditions: at 0.1 µM
[15] = biological target: Proto-oncogene tyrosine-protein kinase ROS (Homo sapiens) (UniProt P08922); conditions: at 1 µM
[16] = biological target: Proto-oncogene tyrosine-protein kinase Src (Homo sapiens) (UniProt P12931); conditions: at 0.1 µM
Proto-oncogene tyrosine-protein kinase Src (Homo sapiens), sequence (P12931 2-536 limits assumed): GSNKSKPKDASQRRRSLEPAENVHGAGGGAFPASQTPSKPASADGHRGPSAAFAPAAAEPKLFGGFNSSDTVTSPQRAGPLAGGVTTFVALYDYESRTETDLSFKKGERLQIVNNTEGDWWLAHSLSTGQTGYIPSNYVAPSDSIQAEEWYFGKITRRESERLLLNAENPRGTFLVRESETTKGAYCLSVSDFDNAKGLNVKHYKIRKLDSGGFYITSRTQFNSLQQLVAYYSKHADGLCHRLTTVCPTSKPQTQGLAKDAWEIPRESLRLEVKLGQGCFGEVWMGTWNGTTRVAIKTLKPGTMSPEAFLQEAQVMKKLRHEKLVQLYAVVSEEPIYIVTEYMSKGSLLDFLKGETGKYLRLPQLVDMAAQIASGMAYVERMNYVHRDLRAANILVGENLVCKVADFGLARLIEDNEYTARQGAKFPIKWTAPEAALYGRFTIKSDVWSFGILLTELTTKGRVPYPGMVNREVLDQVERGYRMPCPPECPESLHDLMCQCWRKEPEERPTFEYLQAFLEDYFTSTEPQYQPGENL

[17] = biological target: Proto-oncogene tyrosine-protein kinase Src (Homo sapiens) (UniProt P12931); conditions: at 1 µM
[18] = biological target: Tyrosine-protein kinase Srms (Homo sapiens) (UniProt Q9H3Y6); conditions: at 0.1 µM
Tyrosine-protein kinase Srms (Homo sapiens), sequence (Q9H3Y6 whole entry): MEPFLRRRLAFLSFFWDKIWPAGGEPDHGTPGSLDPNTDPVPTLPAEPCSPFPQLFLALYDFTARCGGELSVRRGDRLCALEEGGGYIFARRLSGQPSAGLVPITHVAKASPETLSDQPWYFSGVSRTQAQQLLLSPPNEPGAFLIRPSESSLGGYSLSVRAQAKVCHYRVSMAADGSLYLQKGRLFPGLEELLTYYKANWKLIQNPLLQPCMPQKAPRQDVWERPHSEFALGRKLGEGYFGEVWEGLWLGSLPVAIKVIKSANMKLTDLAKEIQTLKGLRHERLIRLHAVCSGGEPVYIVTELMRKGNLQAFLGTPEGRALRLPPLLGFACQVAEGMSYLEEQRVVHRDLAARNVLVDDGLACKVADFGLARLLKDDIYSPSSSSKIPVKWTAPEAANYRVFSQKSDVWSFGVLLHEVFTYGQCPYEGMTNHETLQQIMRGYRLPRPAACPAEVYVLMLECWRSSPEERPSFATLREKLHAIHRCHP

[19] = biological target: Tyrosine-protein kinase Srms (Homo sapiens) (UniProt Q9H3Y6); conditions: at 1 µM
[20] = biological target: Tyrosine-protein kinase SYK (Homo sapiens) (UniProt P43405); conditions: at 0.1 µM;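 note: reported percentages are mean inhibition values for SYK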

Tyrosine-protein kinase FRK (Homo sapiens), sequence (P42685 whole entry): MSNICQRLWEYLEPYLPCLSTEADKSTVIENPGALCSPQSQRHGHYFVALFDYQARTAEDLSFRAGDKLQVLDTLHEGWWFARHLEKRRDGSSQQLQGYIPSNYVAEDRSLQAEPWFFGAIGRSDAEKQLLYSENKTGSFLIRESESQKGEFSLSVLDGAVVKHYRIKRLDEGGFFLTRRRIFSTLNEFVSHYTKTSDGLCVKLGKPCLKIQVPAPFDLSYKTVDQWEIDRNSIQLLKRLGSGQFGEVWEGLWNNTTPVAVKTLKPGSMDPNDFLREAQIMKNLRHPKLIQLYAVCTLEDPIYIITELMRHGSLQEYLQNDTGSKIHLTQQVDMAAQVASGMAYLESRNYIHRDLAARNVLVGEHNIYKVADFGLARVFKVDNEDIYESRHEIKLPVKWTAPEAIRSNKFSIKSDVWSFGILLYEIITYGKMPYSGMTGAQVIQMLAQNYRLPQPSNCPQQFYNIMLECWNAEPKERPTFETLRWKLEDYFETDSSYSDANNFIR

SMILES	inhibition [1]	inhibition [2]	inhibition [3]	inhibition [4]	inhibition [5]	inhibition [6]	inhibition [7]	inhibition [8]	inhibition [9]	inhibition [10]	inhibition [11]	inhibition [12]	inhibition [13]	inhibition [14]	inhibition [15]	inhibition [16]	inhibition [17]	inhibition [18]	inhibition [19]	inhibition [20]
CN(C)CCCn1c(-c2nonc2N)nc2cnccc21	11.6%	2.2%	1.55%	9.44%	4.55%	7.25%	8.04%	1.93%	2.02%	2.47%	8.31%	1.31%	3.53%	5.53%	4.62%	2.96%	6.8%	-0.98%	-4.16%	-4.3%
N#Cc1cccc(Nc2nccc(-c3cnn4ncccc34)n2)c1	65.1%	5.2%	16%	21.6%	71%	8.71%	37.4%	6.87%	43.8%	7.91%	37.3%	-3.06%	15.6%	32.1%	74.2%	14.3%	66%	1.1%	14.7%	–
C[C@@H](Oc1cc(-n2cnc3ccc(OCC4CCN(C)CC4)cc32)sc1C(N)=O)c1ccccc1C(F)(F)F	81.5%	-0.4%	0.5%	-2.32%	6.22%	2.63%	11.6%	2.09%	18.5%	1.2%	18.4%	-0.38%	9.36%	0.2%	7.21%	-1.27%	21.3%	1.72%	2.5%	0.48%
COc1cccc(-n2ncc3c(N/N=C/c4ccc(C)cc4)ncnc32)c1	21.1%	2.86%	5.6%	4.06%	15.8%	3%	11.5%	3.72%	10.2%	4.38%	13.9%	2.1%	9.64%	14.2%	38.4%	14.2%	32.9%	-2.37%	-0.01%	0.52%
COc1cc(/C=N/Nc2ncnc3c2cnn3C(C)C)ccc1O	45.1%	2.61%	1.87%	8.31%	21.9%	61.1%	85.4%	14.1%	53.9%	54%	78.1%	8.98%	17.9%	11.9%	37.5%	20.8%	72.7%	1.16%	4.98%	-1.05%
CN(c1ccc(NC(=O)Nc2ccc(OC(F)(F)F)cc2)cc1)c1ccnc(Nc2cccc(S(N)(=O)=O)c2)n1	82.1%	5.62%	40.9%	5.52%	59%	79.8%	72%	53.8%	86.4%	67.4%	92.1%	54.3%	90.5%	15.2%	66.9%	41.9%	86.5%	0.09%	14.3%	-1.49%
Cc1ccc(NC(=O)CC2CC2)cc1-c1ccc(C(=O)NCC2CC2)cc1	8.86%	2.5%	2.58%	5.55%	9.67%	4.79%	9.25%	2.68%	10%	7.7%	28.8%	-0.78%	1.45%	4.69%	8.56%	4.43%	8.28%	0.3%	5.61%	-2.32%
Cc1ccc(O)cc1Nc1ccnc2ccc(S(C)(=O)=O)cc12	84.2%	89%	95.7%	15.7%	41.3%	81.8%	88.4%	7.62%	26.6%	81.3%	89.5%	5.15%	6.07%	5.41%	8.68%	92.2%	95.1%	27.4%	69%	-7.79%
COC(=O)Nc1nc2cc(Oc3ccc(NC(=O)Nc4cccc(Br)c4)cc3)ccc2[nH]1	35.9%	2.82%	1.12%	5.36%	9.53%	69.7%	80.6%	37.5%	66.5%	66.4%	84.4%	1.47%	2.5%	4.26%	3.1%	3.27%	6.9%	2.26%	3.49%	-1.46%
COc1cc2ncnc(Nc3ccc(C)c(O)c3)c2cc1OC	76.6%	7.74%	19.9%	12.5%	18.9%	83.6%	89.4%	3.3%	11.3%	76.8%	90.1%	1.46%	2.44%	1.94%	10.2%	22.9%	70.5%	2.71%	18.7%	-4.37%
NS(=O)(=O)c1ccc(N/N=C2\C(=O)Nc3ccc(Cl)cc32)cc1	36.7%	1.76%	1.45%	6.41%	14%	-0.09%	14.5%	8.27%	41.6%	2.06%	22.3%	3.12%	–	4.68%	4.73%	-2.96%	14.1%	0.76%	0.2%	-0.57%
CCS(=O)(=O)c1ccc(OC)c(Nc2ncc(-c3cccc(OC)c3)o2)c1	74.8%	4.05%	26.9%	6.52%	10.9%	21.9%	68.5%	7.11%	44.1%	22.6%	67.1%	3.89%	3.42%	9.78%	43.3%	30.7%	79.4%	2.74%	30.6%	-0.11%
ON=C1CCc2cc(-c3nc(C4CCNCC4)[nH]c3-c3ccncc3)ccc21	23.3%	2.38%	-1.06%	1.86%	1.17%	1.22%	7.25%	6.18%	-3.85%	1.94%	8.46%	-6.87%	1.8%	1.07%	2.47%	2.03%	0.66%	0%	-2.67%	2.82%
CC(C)c1ccc2c(c1)NC(=O)/C2=N/Nc1ccc(S(N)(=O)=O)cc1	29.8%	-0.9%	2.77%	–	–	8.25%	34%	1.58%	6.41%	4.75%	30.7%	1.23%	-1.8%	0.66%	3.01%	3.8%	14%	0.59%	0.2%	1.61%
CS(=O)(=O)Nc1cccc(-c2ccc3c(NC(=O)C4CC4)n[nH]c3c2)c1	7.8%	0.86%	0.42%	2.77%	3.01%	-0.07%	15.4%	-3.08%	-1.31%	1.94%	-0.36%	-6.3%	-6.45%	3.6%	2.79%	1.2%	4.09%	1.35%	-2.43%	-1.34%
C[C@@H](Oc1cc(-n2cnc3ccc(OC[C@@H](O)CO)cc32)sc1C(N)=O)c1ccccc1Cl	54.6%	0.8%	2.17%	-2.91%	-1.09%	0.87%	7.49%	2.02%	5.35%	-0.83%	10.8%	-4.17%	6.85%	1.32%	11.6%	3.67%	5.14%	0.51%	2.19%	1.72%
[O-][S+]1CCN(Cc2ccc(-c3ccc4ncnc(Nc5ccc(OCc6ccccc6)c(Cl)c5)c4c3)o2)CC1	4.43%	0.22%	1.48%	6.05%	1.47%	3.12%	3.49%	2.69%	3.13%	4.06%	5.41%	1.76%	1.89%	2.65%	3.8%	1.76%	6.34%	-2.27%	-2%	1.18%
NC(=O)c1cccc(Nc2nccc(Nc3cccc(F)c3)n2)c1	54.2%	1.18%	11.8%	1.12%	25.4%	-0.62%	26.8%	1.12%	13.8%	3.72%	37.9%	-6.8%	5.75%	18.8%	60.8%	16.7%	64.8%	1.56%	5.6%	0.43%
Cc1nc(-c2ccccc2)n2nc(NCCCN3CCOCC3)ncc12	5.95%	3.57%	2.61%	1.99%	10.1%	0.76%	6.88%	2.64%	7.97%	4.35%	4.86%	2.7%	-3.01%	4.45%	2.41%	6.46%	6.81%	2.65%	2.27%	1.44%
NS(=O)(=O)c1cccc(-c2cc3ccncc3cc2OCc2ccccc2)c1	11.8%	3.66%	1.68%	–	–	6.15%	14.3%	6.02%	14.3%	12.6%	18%	3.72%	-2.44%	10.8%	17.1%	5.87%	11.2%	-1.16%	-2.93%	-6.65%
O=C1Nc2ccc(-c3cccnc3)cc2C1=Cc1cc(Br)c(O)c(Br)c1	–	1.84%	5.49%	9.77%	9.16%	-0.83%	7.95%	2.79%	16.2%	8.02%	1.19%	-1.31%	8.32%	8.46%	18.3%	2.96%	12.1%	12.3%	57.9%	-3.33%
